# A selection follows.
# aSyn 5UTR act: Activators via SNCA 5'UTR binding, MLPCN | alpha-synuclein 5'UTR reporter, activators screen | AID 1814 | activity score, % (tested at 7.5 µM), hits read low | actives 7.1% (n = 300,000); in the data active means activity score below about -60%
# Numbers without * were called inactive.
SMILES,aSyn 5UTR act
O=C(c1cc(-c2ccccc2O)on1)N1CCCCCC1,-140*
COCCNC(=S)NC(=O)c1ccc(C(C)(C)C)cc1,-91*
Cn1c(NC(=O)c2cccnc2)nc2ccccc21,-101*
CCOc1ccc(-c2cc(CCCC(=O)Nc3cccc(OC)c3)no2)cc1,68
Cc1ccc(OCC(=O)N/N=C/c2cn(Cc3ccccc3)c3ccccc23)cc1,60
O=C(Nc1ccc(OC(F)F)c(Cl)c1)c1cccc(OC(F)F)c1,-83*
O=C(/C(=C/c1ccc(Cl)cc1)c1nc2ccccc2[nH]1)c1cccs1,-178*
CCn1nc(C)c(/C=N/NC(=O)c2ccoc2C)c1C,-112*
Cn1ccnc1SCC(=O)c1ccc2ccccc2c1,-71*
Clc1ccc(SCc2cn3ccsc3n2)cc1,-236*
COc1ccccc1/C=C/C(=O)Nc1ccc2c(c1)OCCO2,-145*
COc1cccc(NC(=O)C2COc3ccccc3O2)c1 (stereo not drawn),-201*
CCOCCCNC(=O)/C(C#N)=C/c1cc(Br)c(O)c(Br)c1,-69*
COc1ccc2occ(C(=O)c3cccs3)c2c1,-242*
O=C(NCC(O)c1ccccc1)c1ccccc1 (stereo not drawn),-80*
CC(/C=C/c1ccccc1)=N\Nc1ccccc1[N+](=O)[O-],-150*
COc1cccc(C(=O)Cn2c(=N)n(C)c3ccccc32)c1,86
Clc1ccccc1CONc1ncnc2nonc12,-91*
NC(=O)C1=C[C@H](c2ccccc2)C[C@H](OCc2ccc(CO)cc2)O1,-67*
CCOC(=O)c1cnc2c(-c3ccccc3)cnn2c1C,-112*
O=C(/C=C/c1ccco1)Nc1ccccc1C(=O)O,-117*
COc1ccc(N2C3=[N+](CC2(C)O)c2ccccc2CC3)cc1 (stereo not drawn),-110*
O=C(/C=C/Nc1ccc([N+](=O)[O-])cc1Br)c1cccc2ccccc12,-163*
CC(C)(C)c1cnnn1-c1ccc(NC(=O)c2ccc3c(c2)OCO3)cc1,-86*
CSc1ccc(C(=O)N2CCc3ccc(NC(=O)c4ccccn4)cc3C2)cc1,-73*
SMILES,aSyn 5UTR act
CC1CC1C(=O)Nc1ccc(-c2ccccc2)cc1 (stereo not drawn),-152*
CCOC(=O)COn1c(=O)c(-c2cc3ccccc3o2)[n+]([O-])c2ccccc21,-114*
COc1cc(/C=N/NS(=O)(=O)c2ccc(C)cc2)ccc1OCc1ccc(C(=O)O)cc1,84
Cc1nc2c(-c3ccc(Cl)cc3)c(C)[nH]n2c(=O)c1Cc1ccccc1,78
CN1CCN(/N=C/c2ccc(N(c3ccccc3)c3ccccc3)cc2)CC1,71
COc1cccc(-c2nc(-c3ccc(NC(=O)c4cccs4)cc3)no2)c1,-154*
Cc1oc(-c2ccc3c(c2)OCCO3)cc1C(=O)O,-135*
O=C(Nc1ccc2nn(-c3ccccc3)nc2c1)c1ccco1,-255*
COc1cc2cccc(OC)c(=O)c2c(O)c1OC,-70*
O=C(Nc1ccccc1)Nc1nc(-c2ccccc2)cs1,-88*
CN(C)/N=C/C=C1\CC/C(=C\c2ccc(Br)cc2)C1=O,-84*
COc1ccc(/C=N/NC(=O)CCn2cnc(-c3ccccc3)c2-c2ccccc2)cc1,56
Cc1ccc(-n2nc3ccc(NC(=O)c4ccco4)cc3n2)cc1,-83*
COc1cc(NC(=O)C(C)C)ccc1NC(=O)c1cc2ccccc2o1,-166*
CC(=O)N1CCN=C1SCc1ccc(C(F)(F)F)cc1,-85*
O=C(CCCc1ccccc1)N1CCc2ccccc21,-117*
Cc1ccc(O)c(NC(=O)c2cc(-c3ccccc3Cl)on2)c1,-173*
O=C1NC(=Nc2ccccc2)/C(=C/c2ccco2)S1,-65*
O=c1cccccc1NN=C1CCCCC1,-69*
COc1cc(/C=C2\SC(=S)N(CCC(=O)NC3CCCC3)C2=O)cc(OC)c1OC,-71*
CCc1cc2c(=O)[nH]c(-c3ccccn3)nc2s1,59
O=C1/C(=C\c2ccco2)NC(=S)N1c1ccccc1,-84*
N/C(=N\OC(=O)c1cccc2ccccc12)c1ccccn1,102
CC(=Nc1ccccc1)c1sc2ccccc2c1O,-383*
CCOc1cc(/C=C2\SC(=S)N(Nc3ccccc3)C2=O)ccc1O,-165*
SMILES,aSyn 5UTR act
CC1CN(c2ccc([N+](=O)[O-])c(NCCOc3ccc(Cl)cc3)c2)CC(C)N1 (stereo not drawn),104
Cc1cc(C)nc(N/N=C/c2ccccc2Cl)n1,-88*
O=C(OCC(=O)c1cccc2ccccc12)c1ccc(CO)cc1,-98*
COc1ccc(C(=O)/C=C2\NCCc3cc(OC)c(OC)cc32)cc1OC,64
CC(=O)COC(=O)c1ccc2noc(-c3ccccc3)c2c1,-78*
CCNc1oc(COc2cccc(C)c2)nc1C#N,-95*
Cc1sc2ncnc(N/N=C/c3cccc(O)c3)c2c1C,-75*
Cc1ccc(NC(=O)c2cc3c(s2)CCCC3)cc1,-193*
O=C(N/N=C/c1c(Cl)cccc1Cl)c1n[nH]c2c1CCCC2,-135*
Cc1cc(NC(=O)NC(=O)c2ccccc2F)no1,-109*
C/C(=N\OC(=O)NC(C)C)c1sc(-c2ccc(Cl)cc2)nc1C,-154*
Oc1ccccc1/C=C/c1noc(-c2ccccc2O)n1,-218*
Nc1c(C(=O)NC2CCCC2)sc2nc(-c3cccs3)ccc12,-74*
COc1ccc(N(Cc2cc3ccccc3[nH]c2=O)S(=O)(=O)c2ccc(OC)cc2)cc1,-64*
O=C(CSc1nnc(SCc2ccc(Cl)cc2)s1)N/N=C/c1c(Cl)cccc1Cl,-69*
Cc1nnc(NC(=O)c2oc3ccccc3c2C)s1,-83*
Cc1cccnc1NC(=S)Nc1ccc(F)cc1F,-74*
C/C(=N\NC(=O)c1cccc(Br)c1)c1ccccn1,108
COC(=O)[C@@H]1Cc2c([nH]c3ccccc23)C(C)(C)N1C(=O)CCl,61
CC(C)CCNC(=O)c1ccc(-c2ccccc2)cc1,-107*
O=C(c1cc2cc(Cl)ccc2[nH]1)N1CCCCC1,-85*
CCC(C)NC(=O)Nc1ccc(Br)cc1 (stereo not drawn),-73*
CCOC(=O)c1cc2c(nc1N)CC(C)(CC)OC2 (stereo not drawn),-101*
Cc1cccc(NC(=O)c2cc([N+](=O)[O-])ccc2Cl)c1O,-85*
CCOC(=O)CSc1nc2cc(C)cc(C)c2cc1C#N,-195*
SMILES,aSyn 5UTR act
CN(CCc1ccccn1)C(=O)CCc1nnc(CCCc2ccccc2)o1,-91*
Cc1cccc(NC(=O)Nc2ccc3c(c2)N(C)C(=O)CS3)n1,-83*
COc1ccc2cc(C(=O)Nc3ccccc3)sc(=O)c2c1OC,-78*
O=C(/C=C/c1ccc(-c2ccc(F)cc2)o1)N1CCCC1,-127*
COc1ccc(OC)c(C2C3=C(COC3=O)Nc3cc4c(cc32)OCO4)c1 (stereo not drawn),89
COc1ccc(C(=O)N2CCN(Cc3ccc4c(c3)OCO4)CC2)cc1[N+](=O)[O-],46
CCCc1nn(C)c(C(=O)Nc2cccc(C)c2)c1Cl,-123*
C=CCNc1ncnc2c1[nH]c1ccc(C)cc12,-184*
CCn1c(NC(=O)c2cccs2)nc2ccccc21,-89*
O=C(NC1CCCCCC1)c1cccs1,-81*
CN(C)c1ccc(C(CN)c2c[nH]c3ccccc23)cc1 (stereo not drawn),-97*
